In ChEMBL document CHEMBL3988442, “University of Dundee, Small-Polar-MMV Screening Library” (2021):

biological target: T1, Aspartate--tRNA(Asp/Asn) ligase (Mycobacterium tuberculosis (strain ATCC 25618 / H37Rv)) (UniProt P9WFW3); assay: Assay for Asp RNA synthetase-1 from Mycobacterium tuberculosis; assay type: functional; set-up: scale not given: direction of the effect not stated beside the values; conditions: 30 µM; note: in the data most compounds retested in dose-response had high values
T1 sequence (whole entry): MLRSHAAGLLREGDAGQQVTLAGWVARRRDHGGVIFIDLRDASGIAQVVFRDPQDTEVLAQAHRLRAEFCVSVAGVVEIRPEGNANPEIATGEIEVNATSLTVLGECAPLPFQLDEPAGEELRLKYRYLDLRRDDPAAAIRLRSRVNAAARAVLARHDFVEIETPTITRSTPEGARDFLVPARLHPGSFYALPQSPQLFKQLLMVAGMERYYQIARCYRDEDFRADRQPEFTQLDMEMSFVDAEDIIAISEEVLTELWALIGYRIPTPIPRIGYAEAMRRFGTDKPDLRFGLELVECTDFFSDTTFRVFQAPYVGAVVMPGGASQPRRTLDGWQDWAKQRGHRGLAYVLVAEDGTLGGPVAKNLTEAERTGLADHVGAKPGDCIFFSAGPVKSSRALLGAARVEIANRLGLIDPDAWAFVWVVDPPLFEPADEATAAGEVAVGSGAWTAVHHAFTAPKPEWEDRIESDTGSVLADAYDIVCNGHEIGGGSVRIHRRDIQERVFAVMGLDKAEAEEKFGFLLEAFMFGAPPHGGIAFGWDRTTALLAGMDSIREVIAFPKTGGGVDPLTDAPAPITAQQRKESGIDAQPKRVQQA

SMILES	Percent Effect [%]
CC(C(N)=O)S(=O)(=O)Cc1cc(Cl)c2c(c1)OCO2 (stereo not given)	-7.47
N#Cc1ncn(CCC(=O)Nc2ccc(Cl)cc2F)n1	10.4
Cc1noc(C)c1CNC(=O)c1ccc(NC2CC2)nc1	3.65
O=C(O)c1cc(NS(=O)(=O)c2cccc(Cl)c2F)ccc1Cl	0.425
CNC(=O)[C@@H]1C[C@H]2CN(C(=O)c3ccco3)C[C@H]2N1C	-1.4
CC(NC(=O)N1CCC(OCc2ccccc2)CC1)c1nncn1C (stereo not given)	-3.22
CN1[C@H](Cn2cccn2)C[C@@H]2CN(C(=O)Cc3cccs3)CC[C@@H]21	3.12
CC(C)C(=O)N1CCC2(CCCN(CCOc3ccccc3)C2)C1 (stereo not given)	2.32
O=C(Cc1ccsc1)N1CCn2cc(CN3CCCC3)nc2C1	-0.684
CC(C)CNC(=O)[C@H]1CCS(=O)(=O)[C@@H]2CN(Cc3cccc(Cl)c3)C[C@H]12	-3.06
CN(C)C(=O)[C@H]1C[C@@H]2CN(S(=O)(=O)Cc3ccccc3)C[C@H]1O2	3.99
Cn1nccc1C1CCN(CC(O)c2cccc(F)c2)CC1 (stereo not given)	-1.6
CCc1cc(=O)[nH]c2nnc(SCC(=O)OC)n12	-8.74
Cc1nc(CN(C)C2CCN(CC(=O)N3CCOCC3)C2)no1 (stereo not given)	5.36
COc1ccccc1CNC(=O)Cn1ncc2c1c(C)nn2C	-0.668
CC(C)C(C)NC(=O)Nc1ccc(CS(C)(=O)=O)cc1 (stereo not given)	3.12
COc1ncccc1NC(=O)C1CC(=O)N(Cc2ccccn2)C1 (stereo not given)	1.2
COc1ccc(CN2CCC(O)CC2)c(OC)c1	-2.06
Cn1ccc2ccnc(CC3CN(C(=O)C4CCC(F)(F)CC4)C3)c21	0.551
Cc1cccc(C(=O)N2CCCN(Cc3cnn(C)c3)CC2)n1	-3.08

SMILES	Percent Effect [%]
CC(Cn1cccn1)NC(=O)Nc1nccs1 (stereo not given)	-0.364
COCc1noc(-c2ccc(N(C)Cc3cc(C)no3)nc2)n1	0.703
c1ccc(C[C@H]2[C@H](N3CCOCC3)CCN2Cc2cccnc2)cc1	2.33
COc1ccc(CCN2CCCC(CN(C)Cc3ccc(C)o3)C2)cc1 (stereo not given)	-1.25
CCN1CCN(C2CCN(Cc3nc(-c4ccoc4)no3)CC2)C1=O	1.49
Cc1ncc(CNC(=O)CCOc2ccccc2)c(C2CCCN2C)n1 (stereo not given)	5.05
O=C(CCc1ccc(O)cc1)N1CCC(Cc2ccc(CO)cc2)C1 (stereo not given)	-0.39
CCN1CCN(CC(O)c2ccc(OC(F)(F)F)cc2)CC1 (stereo not given)	5.22
CN1CCN(C2CCN(CCOc3ccc(F)cc3)CC2)C1=O	-2.61
OC(CN1CCOCC1)c1ccc(OC(F)(F)F)cc1 (stereo not given)	-1.62
Cn1cc(CN2CCCN(C(=O)c3ccc4c(c3)COC4)CC2)cn1	-0.281
Cc1cc(C)cc(OCCC(=O)N2CCCC(n3cncn3)C2)c1 (stereo not given)	-4.66
CC(C)Oc1ncnc2c1CCN(C(=O)c1cccn1C)CC2	-1.46
CS(=O)(=O)N1Cc2nccn2CC(Cn2ncccc2=O)C1 (stereo not given)	1.17
Cn1c(CN2CCOCC2)nnc1C1CCN(C(=O)C2CCCC2)CC1	1.73
O=S1(=O)c2ccccc2C2(CCN(Cc3ccccc3)C2)N1CC1CC1 (stereo not given)	-4.07
Cc1cc(S(=O)(=O)Nc2cccc(-n3cccc3)c2)sc1C(=O)O	7.63
OCCn1cc(CN2CCN(CCOCC(F)(F)F)CC2)cn1	-3.85
CNC(=O)c1cc2c(nc1N(C)C)CCN(S(=O)(=O)CC(C)C)CC2	-0.801
CCn1ccnc1CN1CCC(CNC(=O)c2ccc(C)nc2)C1 (stereo not given)	-0.565

biological target: Shiga toxin 2 (Escherichia coli O157:H7) (UniProt P09385+P09386); assay: E. coli 0.157:H7 Shiga Toxin SOP - stx2 screening assay; assay type: functional; set-up: scale not given: direction of the effect not stated beside the values; conditions: 30 µM

SMILES	Percent Effect [%]
CC(C(N)=O)S(=O)(=O)Cc1cc(Cl)c2c(c1)OCO2 (stereo not given)	26.2
N#Cc1ncn(CCC(=O)Nc2ccc(Cl)cc2F)n1	-41
Cc1noc(C)c1CNC(=O)c1ccc(NC2CC2)nc1	13.4
O=C(O)c1cc(NS(=O)(=O)c2cccc(Cl)c2F)ccc1Cl	20.1
CNC(=O)[C@@H]1C[C@H]2CN(C(=O)c3ccco3)C[C@H]2N1C	-6.39
CC(NC(=O)N1CCC(OCc2ccccc2)CC1)c1nncn1C (stereo not given)	3.46
CN1[C@H](Cn2cccn2)C[C@@H]2CN(C(=O)Cc3cccs3)CC[C@@H]21	-12.8
CC(C)C(=O)N1CCC2(CCCN(CCOc3ccccc3)C2)C1 (stereo not given)	10.8
O=C(Cc1ccsc1)N1CCn2cc(CN3CCCC3)nc2C1	-12
CC(C)CNC(=O)[C@H]1CCS(=O)(=O)[C@@H]2CN(Cc3cccc(Cl)c3)C[C@H]12	-29.7
CN(C)C(=O)[C@H]1C[C@@H]2CN(S(=O)(=O)Cc3ccccc3)C[C@H]1O2	-3.49
Cn1nccc1C1CCN(CC(O)c2cccc(F)c2)CC1 (stereo not given)	-15.8
CCc1cc(=O)[nH]c2nnc(SCC(=O)OC)n12	-6.54
Cc1nc(CN(C)C2CCN(CC(=O)N3CCOCC3)C2)no1 (stereo not given)	11.2
COc1ccccc1CNC(=O)Cn1ncc2c1c(C)nn2C	-20.2
CC(C)C(C)NC(=O)Nc1ccc(CS(C)(=O)=O)cc1 (stereo not given)	-11.6
COc1ncccc1NC(=O)C1CC(=O)N(Cc2ccccn2)C1 (stereo not given)	-0.103
COc1ccc(CN2CCC(O)CC2)c(OC)c1	7.95
Cn1ccc2ccnc(CC3CN(C(=O)C4CCC(F)(F)CC4)C3)c21	-23.1
Cc1cccc(C(=O)N2CCCN(Cc3cnn(C)c3)CC2)n1	-31.1

SMILES	Percent Effect [%]
CC(Cn1cccn1)NC(=O)Nc1nccs1 (stereo not given)	2.8
COCc1noc(-c2ccc(N(C)Cc3cc(C)no3)nc2)n1	-7.35
c1ccc(C[C@H]2[C@H](N3CCOCC3)CCN2Cc2cccnc2)cc1	-7.76
COc1ccc(CCN2CCCC(CN(C)Cc3ccc(C)o3)C2)cc1 (stereo not given)	-11.5
CCN1CCN(C2CCN(Cc3nc(-c4ccoc4)no3)CC2)C1=O	22.7
Cc1ncc(CNC(=O)CCOc2ccccc2)c(C2CCCN2C)n1 (stereo not given)	-10.2
O=C(CCc1ccc(O)cc1)N1CCC(Cc2ccc(CO)cc2)C1 (stereo not given)	-14.8
CCN1CCN(CC(O)c2ccc(OC(F)(F)F)cc2)CC1 (stereo not given)	-5.3
CN1CCN(C2CCN(CCOc3ccc(F)cc3)CC2)C1=O	-5.38
OC(CN1CCOCC1)c1ccc(OC(F)(F)F)cc1 (stereo not given)	13.6
Cn1cc(CN2CCCN(C(=O)c3ccc4c(c3)COC4)CC2)cn1	30.1
Cc1cc(C)cc(OCCC(=O)N2CCCC(n3cncn3)C2)c1 (stereo not given)	5.55
CC(C)Oc1ncnc2c1CCN(C(=O)c1cccn1C)CC2	-10.4
CS(=O)(=O)N1Cc2nccn2CC(Cn2ncccc2=O)C1 (stereo not given)	-8.61
Cn1c(CN2CCOCC2)nnc1C1CCN(C(=O)C2CCCC2)CC1	-33.5
O=S1(=O)c2ccccc2C2(CCN(Cc3ccccc3)C2)N1CC1CC1 (stereo not given)	12.3
Cc1cc(S(=O)(=O)Nc2cccc(-n3cccc3)c2)sc1C(=O)O	11
OCCn1cc(CN2CCN(CCOCC(F)(F)F)CC2)cn1	27.3
CNC(=O)c1cc2c(nc1N(C)C)CCN(S(=O)(=O)CC(C)C)CC2	-2.65
CCn1ccnc1CN1CCC(CNC(=O)c2ccc(C)nc2)C1 (stereo not given)	-34.1
